Measured values reported in publication PMC5540273 (PLoS ONE, 2017).

Legend:
Conditions in all cases: concentration: 1 μM, replicates: in singlicate; n = 1
TSSK3 = tested on: TSSK3
TTK = tested on: TTK
TXK = tested on: TXK
[1] = tested on: TYK2(JH1domain-catalytic)
[2] = tested on: TYK2(JH2domain-pseudokinase)
TYRO3 = tested on: TYRO3
ULK1 = tested on: ULK1
ULK2 = tested on: ULK2
ULK3 = tested on: ULK3
VEGFR2 = tested on: T1, VEGFR2
T1 construct: gene KDR

VPS34 = tested on: T2, VPS34
T2 construct: gene PIK3C3

VRK2 = tested on: VRK2
WEE1 = tested on: WEE1
WEE2 = tested on: WEE2
WNK1 = tested on: WNK1
WNK2 = tested on: WNK2
WNK3 = tested on: WNK3
WNK4 = tested on: WNK4
YANK1 = tested on: T3, YANK1
T3 construct: gene STK32A

YANK2 = tested on: T4, YANK2
T4 construct: gene STK32B
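Also: KINOMEscan kinase panel screen.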

| Structure (SMILES) | %Inh (TSSK3) [%] | %Inh (TTK) [%] | %Inh (TXK) [%] | %Inh [1] [%] | %Inh [2] [%] | %Inh (TYRO3) [%] | %Inh (ULK1) [%] | %Inh (ULK2) [%] | %Inh (ULK3) [%] | %Inh (VEGFR2) [%] | %Inh (VPS34) [%] | %Inh (VRK2) [%] | %Inh (WEE1) [%] | %Inh (WEE2) [%] | %Inh (WNK1) [%] | %Inh (WNK2) [%] | %Inh (WNK3) [%] | %Inh (WNK4) [%] | %Inh (YANK1) [%] | %Inh (YANK2) [%] |
| --- | --- | --- | --- | --- | --- | --- | --- | --- | --- | --- | --- | --- | --- | --- | --- | --- | --- | --- | --- | --- |
| COCCNC(=O)c1ccc(-c2cc(C(=O)NC3CC3)cc(F)c2C)cc1 [GW868318] | 24 | 0 | 18 | 9 | 33 | 21 | 46 | 37 | 47 | 16 | 9 | 37 | 3 | 5 | 31 | 0 | 23 | 21 | 1 | 25 |
| Cc1c2ccc(N(C)c3ccnc(Nc4cccc(S(N)(=O)=O)c4)n3)cc2nn1Cc1ccccc1.Cl.Cl [GW787226] | 0 | 35 | 17 | 16 | 0 | 0 | 3 | 0 | 6 | 99.2 | 0 | 0 | 0 | 6 | 0 | 0 | 0 | 0 | 0 | 0 |
| Fc1ccc(-c2ncn(CCCN3CCOCC3)c2-c2ccccn2)cc1 [SB-211742] | 0 | 0 | 5 | 0 | 0 | 8 | 0 | 0 | 0 | 0 | 20 | 0 | 21 | 11 | 0 | 0 | 5 | 0 | 0 | 0 |
| O=C(NOCC1CC1)c1ccc(F)c(F)c1Nc1ccc(I)cc1Cl | 0 | 0 | 0 | 0 | 0 | 0 | 0 | 0 | 0 | 0 | 0 | 0 | 0 | 0 | 0 | 0 | 0 | 0 | 6 | 0 |
| COc1cc2c(cc1OC[C@@H](O)CO)ncc1c3ccc(C#N)cc3[nH]c21 | 0 | 0 | 0 | 0 | 22 | 0 | 71 | 99.2 | 50 | 19 | 0 | 9 | 0 | 0 | 1 | 0 | 2 | 0 | 19 | 0 |
